PubChem BioAssay (Tox21)
Records with an inconclusive call do not appear. Where a call stands in place of a potency, no number is given. Activity calls are given as the source filed them. The call rests on the fitted dose curve; in most records, active means well fitted inhibition curve with a large enough effect in the repeat runs; inconclusive means weak or mixed curves; inactive means no such curve, though single readings can be large or run the other way.

The compounds below were run against Cytochrome P450 2D6 (Homo sapiens) (UniProt P10635) (assay: Cytochrome P450 Family 2 Subfamily D Member 6 (CYP2D6) small molecule antagonists: luciferase reporter qHTS assay (AID 1671196; further: nearly all actives have a fitted effect of over 50% in size)). Settings: P450-Glo CYP2D6 enzyme assay, luciferin luminescence, 1 h; series mostly up to 115 µM.
Source text: U.S. Tox21 Program National Center for Advancing Translational Sciences [NCATS] U.S. Environmental Protection Agency [EPA] National Institutes of Environmental Health Sciences [NIEHS] National Toxicology Program [NTP] U.S. Food and Drug Administration [FDA] Tox21 Assay Overview: Cytochrome P450 (CYP) enzymes are membrane-bound hemeproteins that play a key role in metabolism of drugs and xenobiotics. Evaluation of the effect of chemicals on CYP isozymes is useful to minimize the adverse drug reactions and toxicities in drug development process. Tox21 chemicals were tested for their effect on CYP enzyme activities by using P450-Glo (TM) screening systems (Promega Corporation, Madison, WI). These systems provide a luminescent method containing proluciferin substrates and are converted to luciferin products by CYP isozymes. The luciferin products formed are detected with a luciferin detection reagent, and the amount of light produced is proportional to CYP activity. P450-Glo (TM) CYP2D6 screening system (Catalog. No. V9890) was used to detect the compounds that interfere in CYP2D6 activity.
Tox21 Assay Protocol Summary: Two ul of enzyme-substrate mix was dispensed into medium binding white/solid 1536-well plates (Greiner Bio-One North America Inc., Monroe, NC) using a BioRaptr Flying Reagent Dispenser (FRD, Beckman Coulter, Brea, CA). […] The assay plates were incubated at room temperature for 10 min. Then 2 ul of NADPH regeneration solution was added to each well of the assay plates using an FRD and incubated at room temperature for 1 h. The reaction was stopped by adding 4 ul of detection reagent using an FRD and after 20 min incubation at room temperature the luminescence signal was measured using a ViewLux plate reader (Perkin Elmer, Shelton, CT). Data were expressed as relative luminescence units.
Potency means the concentration at half of the fitted maximal effect.

Cytochrome P450 2D6 (Homo sapiens), sequence (P10635 whole entry, looked up): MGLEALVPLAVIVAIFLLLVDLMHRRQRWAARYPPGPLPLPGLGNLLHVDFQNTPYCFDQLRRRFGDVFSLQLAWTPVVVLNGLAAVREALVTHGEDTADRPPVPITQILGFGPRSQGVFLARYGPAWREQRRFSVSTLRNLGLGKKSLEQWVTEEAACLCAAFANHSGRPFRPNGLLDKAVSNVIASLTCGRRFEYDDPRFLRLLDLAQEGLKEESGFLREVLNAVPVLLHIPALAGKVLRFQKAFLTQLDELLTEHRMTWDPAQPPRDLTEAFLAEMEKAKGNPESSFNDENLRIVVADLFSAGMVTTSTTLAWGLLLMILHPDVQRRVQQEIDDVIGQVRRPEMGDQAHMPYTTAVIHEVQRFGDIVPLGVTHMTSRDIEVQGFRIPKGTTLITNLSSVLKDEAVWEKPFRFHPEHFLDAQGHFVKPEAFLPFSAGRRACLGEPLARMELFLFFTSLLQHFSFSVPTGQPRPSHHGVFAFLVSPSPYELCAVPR

| Compound | Potency |
| --- | --- |
| COc1ccc(CN(CCN(C)C)c2ncccn2)cc1 | 0.692 µM (active) |
| C[C@]12CCC(=O)C=C1[C@@H]1C[C@@H]1[C@H]1[C@@H]3[C@@H]4C[C@@H]4[C@@]4(CCC(=O)O4)[C@@]3(C)CC[C@@H]12 | inactive |
| SCCOCCOCCS | inactive |
| CC(C)CCCCCOC(=O)CS | 25.2 µM (active) |
| CCOc1ccc2c(c1)C(C)CC(C)(C)N2 (stereo not given) | 11.2 µM (active) |
| CCCCOc1ccc(N)cc1 | 39.9 µM (active) |
| COC(=O)C(C)(C)C | inactive |
| O=C1c2ccccc2C(=O)C1c1ccc2ccccc2n1 | inactive |
| CC(=O)Oc1cccc2c1C(=O)c1c(OC(C)=O)cc(C(=O)O)cc1C2=O | inactive |
| CC/C=C/CCO | inactive |
| NC(=O)c1cc[n+](CC2=C(C(=O)[O-])N3C(=O)[C@@H](NC(=O)Cc4cccs4)[C@H]3SC2)cc1 | inactive |
| CC(C)(C)c1cc(C=O)cc(C(C)(C)C)c1O | inactive |
| Sc1nc(S)nc(S)n1 | inactive |
| O=C(OCCN1CCOCC1)c1cccnc1Nc1cccc(C(F)(F)F)c1 | inactive |
| Nc1ccc(F)cc1F | inactive |
| NCCOCCOCCN | 25.2 µM (active) |
| CC(C)Cc1nccs1 | 12.9 µM (active) |
| O=C(O)c1cc(C(=O)O)c(C(=O)O)cc1C(=O)O | inactive |
| O=C(O)c1ccccc1-n1cc(C(=O)O)c(=O)c2cc(Nc3c(F)cc(F)cc3Cl)c(Cl)cc21 | inactive |
| CC(=O)S[C@H](C(=O)N[C@H]1Cc2ccccc2[C@H]2CCC[C@@H](C(=O)O)N2C1=O)C(C)C | inactive |

| Compound | Potency |
| --- | --- |
| Cc1c(Cl)cccc1Nc1ccccc1C(=O)O | inactive |
| CCC(=O)O[C@@H]1C[C@H]2CC[C@]1(C)C2(C)C | inactive |
| Cc1nc(C)c(C)nc1C | inactive |
| C1=COCCC1 | inactive |
| Nc1nc(Cl)nc2c1ncn2[C@H]1C[C@H](O)[C@@H](CO)O1 | inactive |
| CC(C)C/C=C(\C=O)c1ccccc1 | inactive |
| Cc1cccc(C)c1NC(=O)CN1CCCC1 | 15.5 µM (active) |
| NC(=O)c1ccccc1C(N)=O | 40.1 µM (active) |
| CC1(C)CC(O)CC(C)(C)N1[O] | inactive |
| CCC[Si](OC)(OC)OC | inactive |
| CC1(C)CC(=O)CC(C)(C)N1 | inactive |
| CC(=O)Nc1ccn(C2COC(COC(=O)c3ccccc3)O2)c(=O)n1 (stereo not given) | inactive |
| CC(C(=O)O)c1ccc2c(c1)Cc1cccnc1O2 (stereo not given) | inactive |
| CCCCCC1CCC(=O)O1 (stereo not given) | inactive |
| Cc1ccc(NC=O)c(C)c1 | inactive |
| CCCOC(C)=O | inactive |
| COc1ccc(/C(C)=C/C(=O)O)c(OC)c1 | inactive |
| O=[N+]([O-])c1ccccc1CCO | inactive |
| OCC(O)c1ccccc1 (stereo not given) | inactive |
| CCC(C)CCCC(C)(C)O (stereo not given) | inactive |
